Measured values: PubChem BioAssay AID1159580 (chemical genetic matrix, 2015)
Screen size: about 5,500 compounds; about 2,000 (36%) were called active. Inconclusive results (about 18%) are left out. This is one part of the list. Unmarked numbers belong to inactive results. Rule as the data show it: active = normalized growth mostly below about 0.91 (no sharp cut-off); inconclusive = no clear call, values can overlap the other calls; inactive = mostly above about 0.92.

Test: chemical genetic growth profiling, strain panel (AID 1159580);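 also: tested at 20 µM; growth read once vehicle control cultures reached saturation at 30 °C; 1 = growth at the plate median or of vehicle wells; lower values mean less growth of the strain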
Conditions: S. cerevisiae deletion strains, growth OD

O=C(O[C@@H]1Cc2c(O)cc(O)cc2O[C@@H]1c1cc(O)c(O)c(O)c1-c1c([C@H]2Oc3cc(O)cc(O)c3C[C@H]2O)cc(O)c(O)c1O)c1cc(O)c(O)c(O)c1
normalized growth (locus YAL013W, strain DEP1, stronger effect = lower value): 0.0787 (active)
normalized growth (locus YAL021C, strain ccr4, stronger effect = lower value): 0.962
normalized growth (locus YAL026C, strain drs2, stronger effect = lower value): 0.965
normalized growth (locus YAL030W, strain snc1, stronger effect = lower value): 1.01
normalized growth (locus YBL061C, strain skt5, stronger effect = lower value): 0.997
normalized growth (locus YBR009C, strain hhf1, stronger effect = lower value): 0.979
normalized growth (locus YBR021W, strain FUR4, stronger effect = lower value): 1.03
normalized growth (locus YBR023C, strain chs3, stronger effect = lower value): 0.936
normalized growth (locus YBR171W, strain sec66, stronger effect = lower value): 1.02
normalized growth (locus YBR229C, strain ROT2, stronger effect = lower value): 0.387 (active)
normalized growth (locus YBR231C, strain swc5, stronger effect = lower value): 0.873 (active)
normalized growth (locus YBR279W, strain paf1, stronger effect = lower value): 0.978
normalized growth (locus YCL011C, strain gbp2, stronger effect = lower value): 0.988
normalized growth (locus YCL016C, strain dcc1, stronger effect = lower value): 0.988
normalized growth (locus YCL029C, strain bik1, stronger effect = lower value): 0.643 (active)
normalized growth (locus YCL061C, strain MRC1, stronger effect = lower value): 0.993
normalized growth (locus YCL069W, strain vba3, stronger effect = lower value): 1.01
normalized growth (locus YCR088W, strain abp1, stronger effect = lower value): 1.03
normalized growth (locus YDL005C, strain med2, stronger effect = lower value): 1.03
normalized growth (locus YDL035C, strain GPR1, stronger effect = lower value): 0.0755 (active)
normalized growth (locus YDL040C, strain nat1, stronger effect = lower value): 1
normalized growth (locus YDL074C, strain BRE1, stronger effect = lower value): 0.204 (active)
normalized growth (locus YDL101C, strain DUN1, stronger effect = lower value): 0.113 (active)
normalized growth (locus YDL134C, strain PPH21, stronger effect = lower value): 0.09 (active)
normalized growth (locus YDL185W, strain tfp1, stronger effect = lower value): 0.928
normalized growth (locus YDL192W, strain arf1, stronger effect = lower value): 0.553 (active)
normalized growth (locus YDR001C, strain nth1, stronger effect = lower value): 1.03
normalized growth (locus YDR069C, strain doa4, stronger effect = lower value): 0.893 (active)
normalized growth (locus YDR101C, strain arx1, stronger effect = lower value): 0.772 (active)
normalized growth (locus YDR137W, strain rgp1, stronger effect = lower value): 0.984
normalized growth (locus YDR159W, strain sac3, stronger effect = lower value): 1.14 [resistant] (active)
normalized growth (locus YDR162C, strain NBP2, stronger effect = lower value): 0.0726 (active)
normalized growth (locus YDR195W, strain ref2): 1.07
normalized growth (locus YDR297W, strain sur2, stronger effect = lower value): 0.981
normalized growth (locus YDR318W, strain mcm21, stronger effect = lower value): 0.61 (active)
normalized growth (locus YDR334W, strain swr1, stronger effect = lower value): 0.985
normalized growth (locus YDR335W, strain msn5, stronger effect = lower value): 0.979
normalized growth (locus YDR388W, stronger effect = lower value): 0.737 (active)
normalized growth (locus YDR392W, strain spt3, stronger effect = lower value): 1.02
normalized growth (locus YDR502C, strain sam2, stronger effect = lower value): 0.362 (active)
normalized growth (locus YEL003W, strain gim4, stronger effect = lower value): 0.968
normalized growth (locus YEL037C, strain rad23, stronger effect = lower value): 1
normalized growth (locus YEL061C, strain CIN8 (second series), stronger effect = lower value): 1.02
normalized growth (locus YER015W, strain faa2, stronger effect = lower value): 0.892 (active)
normalized growth (locus YER016W, strain bim1, stronger effect = lower value): 1.01
normalized growth (locus YER110C, stronger effect = lower value): 0.992
normalized growth (locus YER111C, strain swi4, stronger effect = lower value): 0.963
normalized growth (locus YER155C, strain BEM2 (second series), stronger effect = lower value): 1.03
normalized growth (locus YER155C, strain BEM2, stronger effect = lower value): 0.523 (active)
normalized growth (locus YER167W, strain BCK2, stronger effect = lower value): 0.295 (active)
normalized growth (locus YFR010W, strain ubp6, stronger effect = lower value): 0.986
normalized growth (locus YGL078C, strain dbp3, stronger effect = lower value): 0.983
normalized growth (locus YGL086W, strain mad1, stronger effect = lower value): 0.308 (active)
normalized growth (locus YGL167C, strain pmr1, stronger effect = lower value): 1
normalized growth (locus YGL173C, strain kem1, stronger effect = lower value): 0.961
normalized growth (locus YGL227W, strain vid30, stronger effect = lower value): 1.04
normalized growth (locus YGL240W, strain doc1, stronger effect = lower value): 1.09
normalized growth (locus YGL248W, strain PDE1, stronger effect = lower value): 0.146 (active)
normalized growth (locus YGL253W, strain hxk2, stronger effect = lower value): 1.01
normalized growth (locus YGR078C, strain PAC10, stronger effect = lower value): 0.414 (active)
normalized growth (locus YGR135W, strain pre9, stronger effect = lower value): 0.429 (active)
normalized growth (locus YGR229C, strain SMI1, stronger effect = lower value): 0.0837 (active)
normalized growth (locus YGR252W, strain gcn5, stronger effect = lower value): 0.516 (active)
normalized growth (locus YHR013C, strain ard1, stronger effect = lower value): 0.937
normalized growth (locus YHR027C, strain rpn1, stronger effect = lower value): 0.911 (active)
normalized growth (locus YHR030C, strain SLT2, stronger effect = lower value): 0.219 (active)
normalized growth (locus YHR079C, strain IRE1 (second series), stronger effect = lower value): 0.626 (active)
normalized growth (locus YHR094C, strain hxt1, stronger effect = lower value): 0.888 (active)
normalized growth (locus YHR129C, strain ARP1, stronger effect = lower value): 0.205 (active)
normalized growth (locus YHR142W, strain chs7, stronger effect = lower value): 0.969
normalized growth (locus YHR200W, strain rpn10, stronger effect = lower value): 0.569 (active)
normalized growth (locus YIL066C, strain RNR3, stronger effect = lower value): 0.0703 (active)
normalized growth (locus YIL073C, strain SPO22, stronger effect = lower value): 0.15 (active)
normalized growth (locus YIL125W, strain kgd1, stronger effect = lower value): 1.02
normalized growth (locus YIR030C, strain dcg1, stronger effect = lower value): 0.863 (active)
normalized growth (locus YJL092W, strain hpr5, stronger effect = lower value): 1.03
normalized growth (locus YJL095W, strain BCK1 (second series), stronger effect = lower value): 0.991
normalized growth (locus YJL095W, strain BCK1, stronger effect = lower value): 0.107 (active)
normalized growth (locus YJL115W, strain asf1, stronger effect = lower value): 1.03
normalized growth (locus YJL129C, strain trk1, stronger effect = lower value): 1.06
normalized growth (locus YJL134W, strain LCB3, stronger effect = lower value): 0.432 (active)
normalized growth (locus YJL154C, strain vps35, stronger effect = lower value): 1.02
normalized growth (locus YJL164C, strain tpk1, stronger effect = lower value): 0.941
normalized growth (locus YJL166W, strain qcr8, stronger effect = lower value): 0.984
normalized growth (locus YJL168C, strain set2, stronger effect = lower value): 0.934
